The test system of the assay is PPARg:RXRa DBDmut IVT, anti-RXR (DBD mutation: RXRa K156A/R161A, NR concentration 270 nM, RXRa partner concentration 90 nM). In words: PBM binding z-score (relative to random genomic background probes); higher = stronger binding; sequences stand for … in GC…GCGATTGACAGCGTAGAATGAAGG
An outline of the steps:
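Random background probes are the reference for binding z-scores. These scores derive from regression-normalized fluorescence on custom Agilent 4×180K protein-binding microarrays incubated 1 h with ligand-free nuclear receptor dimers. Binding was detected with antibodies against each partner (one per run).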
In turn, ATATGTAGGTTAGCTGTGGTCATTCAGACTAGGC showed a PBM binding z-score of 6.97.

In turn, TCTCGGAGGACACGAAAGGTCAGCGCTCGACATC had a PBM binding z-score of 2.02.

TCCTGTAGATCAAAGGTTAAGAAAGCCGAAGCCT returned a PBM binding z-score of 1.82.

In turn, TCTAGTTGGTCGAAGGTCACACACTCGAAATGCG came in with a PBM binding z-score of 1.87.

The sequence TCATATAGGTAAAGGTGAAAGTCGAACGATATGA showed a PBM binding z-score of 3.76.

Sequence TAGCCTAGGTCATTCATGGGCCAGTATAGAAAGC had a PBM binding z-score of 1.41.

Turning to AGAATGAGCTTATACGTAGATCAGGGAAGAAAGT, the PBM binding z-score is -1.19.

GCGACTGGGGCAAAGCAGGTTACCATAAGGTTGG gave a PBM binding z-score of 4.62.

Sequence ACTAGTTTGTCAGCTGAGGTCACACACAATTCGG showed a PBM binding z-score of 1.11.

ATACCAAGGTGTTCGTGAGGTCGTTGATACTAAC came in with a PBM binding z-score of -0.0075.

As to CCAGACAGGTGAAAGGTAAGTCAGTCTGGTACGC, the PBM binding z-score came to 2.21.

Turning to AGAATGAGGTTATACGTATATCAGGGAAGAAAGT, the PBM binding z-score came to 2.88.

Turning to GCTATTAGTTGAAAGGGCTACCGAATGATTCTCG, the PBM binding z-score is 0.511.

In turn, CCTACTGGGCCAAAGGTCATTGTTTCCAATGCTC gave a PBM binding z-score of 5.12.

GCTAGCAGGCCATTTGGGTCTCTCAATGACGGGC: the PBM binding z-score worked out at 0.644.

As for TCGAGTAGGTTAGTTGGGGCATTCAGCCAACATA, the PBM binding z-score was 2.05.

Consider AATACAGGGCCACTAGGCCAGAGTAGGTACGAAT, for which the PBM binding z-score turned out to be 1.33.

As to ATACGTAGGTTAGCTGGGGTCATTCAGACTAGGC, the PBM binding z-score worked out at 0.981.

In turn, GCTAGTTGGCCAGTAAAAGGTCACACACCGGTCG returned a PBM binding z-score of 0.354.

The sequence TGTCAAAGTTCAGAGGTAACGTAAGTATCCACAC displayed a PBM binding z-score of -0.368.

The sequence ATCTCTAGGTCAGACTCAGTTCAGTGAAGAACGC came in with a PBM binding z-score of 5.06.

As to TCACATAGGTAAAAGGTGAAAGTCGGTGTGGTAA, the PBM binding z-score was determined as 2.98.

The values above are taken from the supplement of paper PMC6555819.
